We go through two molecules from ChEMBL document CHEMBL1961873, “Compounds: GSK PKIS; Assays: Nanosyn kinase panel” (2012).

Test [1] addresses Protein kinase C gamma type (Homo sapiens) (UniProt P05129). The settings on record: at 1 µM.
Test [2] concerns the target T1, Protein kinase C iota type (Homo sapiens) (UniProt P41743).
T1 sequence (whole entry): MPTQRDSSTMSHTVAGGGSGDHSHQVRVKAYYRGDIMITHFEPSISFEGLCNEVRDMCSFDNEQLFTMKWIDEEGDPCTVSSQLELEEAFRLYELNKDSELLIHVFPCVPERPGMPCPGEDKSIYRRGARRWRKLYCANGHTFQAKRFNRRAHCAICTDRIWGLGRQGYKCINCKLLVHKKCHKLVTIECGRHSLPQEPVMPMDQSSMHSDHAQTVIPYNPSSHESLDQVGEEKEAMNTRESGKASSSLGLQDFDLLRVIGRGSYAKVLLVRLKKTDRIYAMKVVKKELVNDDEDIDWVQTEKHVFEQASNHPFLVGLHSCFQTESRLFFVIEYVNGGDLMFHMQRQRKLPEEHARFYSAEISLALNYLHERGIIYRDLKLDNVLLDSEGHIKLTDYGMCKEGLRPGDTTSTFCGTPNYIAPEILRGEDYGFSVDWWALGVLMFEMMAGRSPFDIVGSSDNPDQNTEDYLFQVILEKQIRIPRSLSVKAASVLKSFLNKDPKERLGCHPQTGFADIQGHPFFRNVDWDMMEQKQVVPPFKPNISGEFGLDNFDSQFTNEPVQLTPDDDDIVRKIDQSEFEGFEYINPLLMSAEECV
The note with it: at 0.1 µM.

Test [3] has as its target T1, Protein kinase C iota type (Homo sapiens). The note with it: at 1 µM.
Test [4] deals with Protein kinase C theta type (Homo sapiens) (UniProt Q04759). The settings on record: at 0.1 µM.
Protein kinase C theta type (Homo sapiens), sequence (Q04759 whole entry, looked up): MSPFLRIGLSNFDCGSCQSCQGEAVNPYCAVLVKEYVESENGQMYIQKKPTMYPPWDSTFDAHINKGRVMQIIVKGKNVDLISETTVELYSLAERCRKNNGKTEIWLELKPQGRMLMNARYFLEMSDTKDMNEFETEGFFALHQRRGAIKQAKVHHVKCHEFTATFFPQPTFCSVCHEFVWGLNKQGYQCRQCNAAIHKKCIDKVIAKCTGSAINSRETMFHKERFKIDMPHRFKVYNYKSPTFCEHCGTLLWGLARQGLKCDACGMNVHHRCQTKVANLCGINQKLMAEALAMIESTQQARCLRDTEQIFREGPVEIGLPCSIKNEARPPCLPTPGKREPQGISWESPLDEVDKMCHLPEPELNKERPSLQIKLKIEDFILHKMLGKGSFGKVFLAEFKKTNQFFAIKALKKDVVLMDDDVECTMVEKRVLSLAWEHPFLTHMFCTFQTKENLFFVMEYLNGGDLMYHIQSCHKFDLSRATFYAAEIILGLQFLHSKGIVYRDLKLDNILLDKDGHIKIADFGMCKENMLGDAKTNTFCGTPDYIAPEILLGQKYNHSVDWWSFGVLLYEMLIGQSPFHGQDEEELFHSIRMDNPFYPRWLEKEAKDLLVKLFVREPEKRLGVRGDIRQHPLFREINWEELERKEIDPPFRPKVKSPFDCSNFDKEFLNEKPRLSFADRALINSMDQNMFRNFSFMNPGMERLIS
For test [5] the target is unchanged. The settings on record: at 1 µM.
The target in test [6] is Protein kinase C beta type (Homo sapiens) (UniProt P05771). The settings on record: at 0.1 µM.
Protein kinase C beta type (Homo sapiens), sequence (P05771 2-671 limits assumed): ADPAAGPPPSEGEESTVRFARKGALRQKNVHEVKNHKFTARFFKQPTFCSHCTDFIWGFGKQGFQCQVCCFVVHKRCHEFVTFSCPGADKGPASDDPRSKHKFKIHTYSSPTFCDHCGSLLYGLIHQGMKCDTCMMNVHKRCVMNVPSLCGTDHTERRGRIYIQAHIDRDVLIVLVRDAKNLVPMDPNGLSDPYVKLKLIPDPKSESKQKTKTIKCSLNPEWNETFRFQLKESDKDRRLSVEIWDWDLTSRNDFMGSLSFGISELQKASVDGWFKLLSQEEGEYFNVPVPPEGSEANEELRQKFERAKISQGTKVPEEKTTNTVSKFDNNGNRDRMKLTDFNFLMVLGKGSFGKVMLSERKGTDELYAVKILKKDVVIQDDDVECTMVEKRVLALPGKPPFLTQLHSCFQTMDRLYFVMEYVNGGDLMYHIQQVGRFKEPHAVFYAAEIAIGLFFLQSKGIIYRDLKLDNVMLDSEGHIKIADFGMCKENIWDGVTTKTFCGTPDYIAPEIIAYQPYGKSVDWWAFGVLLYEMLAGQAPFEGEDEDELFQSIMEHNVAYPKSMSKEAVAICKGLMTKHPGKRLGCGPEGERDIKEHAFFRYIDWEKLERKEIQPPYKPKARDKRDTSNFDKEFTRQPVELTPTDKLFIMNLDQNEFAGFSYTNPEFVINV
Test [7] has the same target. The note with it: at 1 µM.
The target of test [8] is T2, Serine/threonine-protein kinase D1 (Homo sapiens) (UniProt Q15139).
T2 sequence (whole entry): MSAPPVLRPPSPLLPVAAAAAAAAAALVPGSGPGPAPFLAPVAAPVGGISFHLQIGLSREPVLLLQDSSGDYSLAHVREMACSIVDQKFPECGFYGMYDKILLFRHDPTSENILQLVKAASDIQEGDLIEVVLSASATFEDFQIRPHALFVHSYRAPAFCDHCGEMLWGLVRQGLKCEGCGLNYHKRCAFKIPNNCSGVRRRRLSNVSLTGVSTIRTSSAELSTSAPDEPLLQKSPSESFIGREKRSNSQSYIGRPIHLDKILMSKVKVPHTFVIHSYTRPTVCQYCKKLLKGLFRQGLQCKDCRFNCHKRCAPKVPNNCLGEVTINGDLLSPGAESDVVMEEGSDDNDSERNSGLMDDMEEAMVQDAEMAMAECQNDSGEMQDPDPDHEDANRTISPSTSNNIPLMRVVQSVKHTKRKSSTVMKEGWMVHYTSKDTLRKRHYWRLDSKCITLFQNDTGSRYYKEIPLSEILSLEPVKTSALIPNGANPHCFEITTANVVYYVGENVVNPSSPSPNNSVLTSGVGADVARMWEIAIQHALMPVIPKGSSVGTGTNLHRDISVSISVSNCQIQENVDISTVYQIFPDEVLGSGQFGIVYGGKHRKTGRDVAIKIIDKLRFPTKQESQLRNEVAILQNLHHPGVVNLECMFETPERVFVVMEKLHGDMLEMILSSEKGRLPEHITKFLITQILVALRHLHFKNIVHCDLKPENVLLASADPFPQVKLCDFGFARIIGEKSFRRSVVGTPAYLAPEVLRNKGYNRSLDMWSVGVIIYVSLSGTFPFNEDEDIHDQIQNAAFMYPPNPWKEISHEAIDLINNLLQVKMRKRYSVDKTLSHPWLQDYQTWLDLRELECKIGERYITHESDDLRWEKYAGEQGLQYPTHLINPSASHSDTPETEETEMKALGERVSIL
The settings on record: at 0.1 µM.

The target of test [9] is T2, Serine/threonine-protein kinase D1 (Homo sapiens). The note with it: at 1 µM.
Test [10] deals with T3, Serine/threonine-protein kinase D2 (Homo sapiens) (UniProt Q9BZL6).
T3 sequence (whole entry): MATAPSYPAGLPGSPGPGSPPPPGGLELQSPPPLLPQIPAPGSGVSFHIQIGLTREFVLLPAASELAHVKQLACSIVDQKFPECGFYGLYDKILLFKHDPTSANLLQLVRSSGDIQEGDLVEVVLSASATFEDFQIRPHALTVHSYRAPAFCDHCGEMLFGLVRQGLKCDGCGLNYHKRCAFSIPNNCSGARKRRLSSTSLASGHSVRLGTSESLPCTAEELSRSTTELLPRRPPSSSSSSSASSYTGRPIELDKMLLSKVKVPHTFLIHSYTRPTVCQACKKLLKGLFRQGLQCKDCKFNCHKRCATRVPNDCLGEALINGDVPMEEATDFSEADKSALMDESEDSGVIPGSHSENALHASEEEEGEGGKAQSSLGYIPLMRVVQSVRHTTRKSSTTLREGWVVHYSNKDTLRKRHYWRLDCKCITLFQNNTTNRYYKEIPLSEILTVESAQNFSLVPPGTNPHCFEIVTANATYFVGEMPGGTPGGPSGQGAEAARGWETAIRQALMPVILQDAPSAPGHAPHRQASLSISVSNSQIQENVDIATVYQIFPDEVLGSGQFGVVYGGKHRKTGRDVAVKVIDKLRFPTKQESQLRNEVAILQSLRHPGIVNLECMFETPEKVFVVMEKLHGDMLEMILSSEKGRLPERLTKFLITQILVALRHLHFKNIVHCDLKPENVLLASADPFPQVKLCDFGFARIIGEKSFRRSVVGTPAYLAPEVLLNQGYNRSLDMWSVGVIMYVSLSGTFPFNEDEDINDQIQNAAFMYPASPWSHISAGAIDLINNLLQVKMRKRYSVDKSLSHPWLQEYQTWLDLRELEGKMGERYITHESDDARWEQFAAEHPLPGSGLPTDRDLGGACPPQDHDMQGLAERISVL
The note with it: at 0.1 µM.

Test [11] addresses T3, Serine/threonine-protein kinase D2 (Homo sapiens). The note with it: at 1 µM.
Test [12] has as its target T4, Serine/threonine-protein kinase D3 (Homo sapiens) (UniProt O94806).
T4 sequence (whole entry): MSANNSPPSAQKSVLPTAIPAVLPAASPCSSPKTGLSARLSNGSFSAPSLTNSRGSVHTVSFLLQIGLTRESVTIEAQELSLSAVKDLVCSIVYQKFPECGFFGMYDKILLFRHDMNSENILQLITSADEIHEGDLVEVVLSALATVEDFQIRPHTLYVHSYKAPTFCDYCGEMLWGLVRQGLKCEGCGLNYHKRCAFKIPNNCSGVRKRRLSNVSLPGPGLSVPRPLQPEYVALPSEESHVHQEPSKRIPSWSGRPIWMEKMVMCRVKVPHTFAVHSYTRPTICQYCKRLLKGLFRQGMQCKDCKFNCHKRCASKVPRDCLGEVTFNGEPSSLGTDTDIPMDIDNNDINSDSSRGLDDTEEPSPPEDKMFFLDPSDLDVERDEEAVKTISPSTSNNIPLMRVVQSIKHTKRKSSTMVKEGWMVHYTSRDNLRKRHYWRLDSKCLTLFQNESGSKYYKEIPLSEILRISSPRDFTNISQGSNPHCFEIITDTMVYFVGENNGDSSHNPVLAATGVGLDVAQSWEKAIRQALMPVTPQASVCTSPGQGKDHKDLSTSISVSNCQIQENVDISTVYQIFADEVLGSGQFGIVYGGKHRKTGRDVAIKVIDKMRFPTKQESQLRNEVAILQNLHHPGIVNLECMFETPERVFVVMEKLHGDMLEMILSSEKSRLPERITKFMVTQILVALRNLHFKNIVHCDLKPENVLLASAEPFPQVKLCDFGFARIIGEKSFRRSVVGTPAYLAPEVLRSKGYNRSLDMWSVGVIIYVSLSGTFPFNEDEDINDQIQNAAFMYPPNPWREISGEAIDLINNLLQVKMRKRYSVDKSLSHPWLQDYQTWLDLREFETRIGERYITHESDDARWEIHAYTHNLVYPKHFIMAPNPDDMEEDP
The note with it: at 0.1 µM.

The target in test [13] is T4, Serine/threonine-protein kinase D3 (Homo sapiens). The settings on record: at 1 µM.
In test [14] the target is T5, cGMP-dependent protein kinase 1 (Homo sapiens) (UniProt Q13976).
T5 sequence (whole entry): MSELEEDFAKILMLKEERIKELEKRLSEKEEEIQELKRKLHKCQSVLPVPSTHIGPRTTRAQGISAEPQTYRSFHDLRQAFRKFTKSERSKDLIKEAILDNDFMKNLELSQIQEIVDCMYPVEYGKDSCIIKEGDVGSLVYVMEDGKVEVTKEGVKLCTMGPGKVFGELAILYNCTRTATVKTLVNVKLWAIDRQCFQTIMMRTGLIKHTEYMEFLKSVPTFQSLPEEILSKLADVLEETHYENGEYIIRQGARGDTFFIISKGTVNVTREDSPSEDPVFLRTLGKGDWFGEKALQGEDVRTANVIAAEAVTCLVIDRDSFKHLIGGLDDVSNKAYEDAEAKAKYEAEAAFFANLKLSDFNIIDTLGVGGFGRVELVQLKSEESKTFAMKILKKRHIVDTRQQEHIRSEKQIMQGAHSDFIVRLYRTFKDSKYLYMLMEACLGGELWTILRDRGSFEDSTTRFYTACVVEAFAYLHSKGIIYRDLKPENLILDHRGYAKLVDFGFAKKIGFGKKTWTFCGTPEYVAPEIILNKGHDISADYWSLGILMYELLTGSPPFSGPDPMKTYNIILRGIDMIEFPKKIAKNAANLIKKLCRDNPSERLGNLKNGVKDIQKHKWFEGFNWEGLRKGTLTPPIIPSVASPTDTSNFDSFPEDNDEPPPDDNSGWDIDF
The note with it: at 0.1 µM.

Test [15] concerns the target T5, cGMP-dependent protein kinase 1 (Homo sapiens). The settings on record: at 1 µM.
The target in test [16] is T6, cGMP-dependent protein kinase 2 (Homo sapiens) (UniProt Q13237).
T6 sequence (whole entry): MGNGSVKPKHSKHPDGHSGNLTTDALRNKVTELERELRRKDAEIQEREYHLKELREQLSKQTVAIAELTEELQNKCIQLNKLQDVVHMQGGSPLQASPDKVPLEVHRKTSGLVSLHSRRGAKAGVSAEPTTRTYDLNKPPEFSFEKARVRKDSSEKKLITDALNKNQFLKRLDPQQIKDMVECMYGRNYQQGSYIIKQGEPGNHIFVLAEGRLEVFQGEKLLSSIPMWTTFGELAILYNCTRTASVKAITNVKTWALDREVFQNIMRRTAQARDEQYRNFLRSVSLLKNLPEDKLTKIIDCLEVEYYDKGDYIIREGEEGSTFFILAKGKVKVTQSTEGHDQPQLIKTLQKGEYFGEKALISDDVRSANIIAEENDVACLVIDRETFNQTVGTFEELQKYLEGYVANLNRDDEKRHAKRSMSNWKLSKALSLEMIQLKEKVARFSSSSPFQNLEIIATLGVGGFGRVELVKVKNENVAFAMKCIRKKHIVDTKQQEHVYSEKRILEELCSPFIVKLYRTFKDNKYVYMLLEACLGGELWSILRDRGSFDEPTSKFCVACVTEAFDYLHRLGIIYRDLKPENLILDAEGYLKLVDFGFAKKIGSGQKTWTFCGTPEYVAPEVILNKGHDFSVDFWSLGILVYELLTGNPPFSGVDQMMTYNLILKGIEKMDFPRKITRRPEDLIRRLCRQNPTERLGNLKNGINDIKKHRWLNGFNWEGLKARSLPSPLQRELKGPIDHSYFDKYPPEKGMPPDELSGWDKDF
The settings on record: at 0.1 µM.

Test [17] addresses T6, cGMP-dependent protein kinase 2 (Homo sapiens). The settings on record: at 1 µM.
Test [18] has as its target T7, cAMP-dependent protein kinase catalytic subunit PRKX (Homo sapiens) (UniProt P51817).
T7 sequence (whole entry): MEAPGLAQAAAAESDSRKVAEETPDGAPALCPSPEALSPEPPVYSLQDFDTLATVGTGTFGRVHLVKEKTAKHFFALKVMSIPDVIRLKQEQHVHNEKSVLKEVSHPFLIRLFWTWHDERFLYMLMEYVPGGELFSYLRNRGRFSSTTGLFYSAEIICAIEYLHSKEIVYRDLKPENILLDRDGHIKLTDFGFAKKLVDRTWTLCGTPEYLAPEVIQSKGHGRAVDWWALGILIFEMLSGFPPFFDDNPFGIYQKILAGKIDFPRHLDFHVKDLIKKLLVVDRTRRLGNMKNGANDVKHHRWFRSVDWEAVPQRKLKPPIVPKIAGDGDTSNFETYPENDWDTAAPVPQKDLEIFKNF
The note with it: at 0.1 µM.

For test [19], the target named is T7, cAMP-dependent protein kinase catalytic subunit PRKX (Homo sapiens). The settings on record: at 1 µM.
The target in test [20] is Rho-associated protein kinase 1 (Homo sapiens) (UniProt Q13464). The note with it: at 0.1 µM.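 Also: values are mean percent inhibition of ROCK1.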
Rho-associated protein kinase 1 (Homo sapiens), sequence (Q13464 2-1354 limits assumed): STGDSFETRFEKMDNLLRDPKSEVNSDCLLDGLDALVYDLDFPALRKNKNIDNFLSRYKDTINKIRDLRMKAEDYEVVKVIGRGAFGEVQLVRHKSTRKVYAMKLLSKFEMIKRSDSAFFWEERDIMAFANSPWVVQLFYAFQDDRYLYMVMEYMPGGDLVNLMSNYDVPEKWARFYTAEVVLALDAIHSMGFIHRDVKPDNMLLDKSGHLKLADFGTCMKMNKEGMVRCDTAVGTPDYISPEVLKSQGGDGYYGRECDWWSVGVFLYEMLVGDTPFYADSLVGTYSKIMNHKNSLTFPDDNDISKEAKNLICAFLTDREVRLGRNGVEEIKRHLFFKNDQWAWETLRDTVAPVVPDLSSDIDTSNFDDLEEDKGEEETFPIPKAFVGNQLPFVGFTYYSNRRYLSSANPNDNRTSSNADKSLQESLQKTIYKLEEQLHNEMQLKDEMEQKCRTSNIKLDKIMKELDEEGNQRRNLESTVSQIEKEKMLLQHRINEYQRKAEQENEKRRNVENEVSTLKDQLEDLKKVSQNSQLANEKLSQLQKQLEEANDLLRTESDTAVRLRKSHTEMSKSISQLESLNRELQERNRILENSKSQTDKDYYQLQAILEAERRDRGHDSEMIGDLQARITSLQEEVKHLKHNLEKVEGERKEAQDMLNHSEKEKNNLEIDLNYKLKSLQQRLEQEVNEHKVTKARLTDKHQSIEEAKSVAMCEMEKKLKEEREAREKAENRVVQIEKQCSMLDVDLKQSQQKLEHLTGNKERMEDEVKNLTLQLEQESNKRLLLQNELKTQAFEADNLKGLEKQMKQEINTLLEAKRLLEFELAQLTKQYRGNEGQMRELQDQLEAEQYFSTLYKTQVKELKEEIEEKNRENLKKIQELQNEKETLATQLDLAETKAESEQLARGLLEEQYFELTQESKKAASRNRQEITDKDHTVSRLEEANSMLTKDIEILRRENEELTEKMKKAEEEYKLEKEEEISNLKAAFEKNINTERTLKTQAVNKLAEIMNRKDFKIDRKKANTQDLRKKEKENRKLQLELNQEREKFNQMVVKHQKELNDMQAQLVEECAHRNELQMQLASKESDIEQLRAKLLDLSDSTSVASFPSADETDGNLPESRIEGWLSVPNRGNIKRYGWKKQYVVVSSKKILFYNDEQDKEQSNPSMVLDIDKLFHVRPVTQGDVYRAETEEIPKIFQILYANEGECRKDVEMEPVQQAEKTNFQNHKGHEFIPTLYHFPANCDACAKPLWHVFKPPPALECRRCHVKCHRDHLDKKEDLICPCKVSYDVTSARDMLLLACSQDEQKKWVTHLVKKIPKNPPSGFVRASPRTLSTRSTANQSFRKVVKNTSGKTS

SMILES strings stand for the structures.

The inhibition is the share of the control response that was lost under treatment. Take `COc1cccc(-n2ncc3c(N/N=C/c4ccc(F)cc4)ncnc32)c1`: the inhibition in test [1] stood at 2.6%; in [2] it was 1.87%; in [3] it was 1.45%; in test [4], 2.53%; in test [5], 4.19%; in [6] it was 2.56%. Besides, the inhibition in test [7] turned out to be 0.22%; in [8] it was 3.64%; in test [9] it was 4.89%; in test [10], 3.35%; in test [11], 3.35%; in test [12], 4.25%. Further, the inhibition in [13] was 4.06%; in test [14], 1.9%; in test [15] it was 4.15%; in [16], 2.19%; in test [17], 2.67%; in test [18], 2.4%. Also, the inhibition is 4.79% in test [19] and 1% in [20].
As to `Nc1nc(-c2ccc(F)cc2)c(-c2ccc3ncccc3n2)s1`, the inhibition in test [1] amounted to 4.5%; in [2] it was 2.17%; in [3], 1.59%; in test [4], 1.69%; in test [5], 3.74%; in test [6] it was 1.11%. For the same molecule, the inhibition in test [7] turned out to be 3.48%; in test [8], 8%; in test [9] it was 45%; in test [10], 8.22%; in test [11], 51.9%; in [12], 8.64%. The inhibition was 41.8% in test [13]; 0.69% in [14]; 4.97% in [15]; 2.78% in test [16]; 4.3% in [17]; 2.61% in [18]. In addition, the inhibition came out at 3.14% in test [19] and 0.86% in test [20].
